Measurements reported in PubChem BioAssay (NCI).
Compounds without any hit were thinned out: in the full panel of roughly 83,000, 20% have a hit.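 Note: values are percent growth. 100 is the growth of untreated cells, values between 100 and 0 indicate rising inhibition; between -100 and 0 indicates cell death.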 Values without a mark were called inactive. Activity calls are given as the source filed them. How the source made its calls: active means growth percent below 10; inactive means the rest.

Columns and labels:
Assay in all cases: NCI-60 one-dose screen, 48 h (100 = growth as untreated, 0 = no growth, -100 = all killed)
Settings in all cases: 10 µM unless noted
SK-MEL-2 melanoma = test system: SK-MEL-2 melanoma
EKVX NSCLC = test system: EKVX NSCLC
SN12C renal = test system: SN12C renal
UO-31 renal = test system: UO-31 renal
TK-10 renal = test system: TK-10 renal
ACHN renal = test system: ACHN renal
CAKI-1 renal = test system: CAKI-1 renal
A498 renal = test system: A498 renal
MOLT-4 leukemia = test system: MOLT-4 leukemia
CCRF-CEM leukemia = test system: CCRF-CEM leukemia

Row | SMILES | growth (SK-MEL-2 melanoma) | growth (EKVX NSCLC) | growth (SN12C renal) | growth (UO-31 renal) | growth (TK-10 renal) | growth (ACHN renal) | growth (CAKI-1 renal) | growth (A498 renal) | growth (MOLT-4 leukemia) | growth (CCRF-CEM leukemia)
1 | O=C(CN1CCN(c2cc3c(cc2F)c(=O)c(C(=O)O)cn3C2CC2)CC1)N/N=C/c1ccco1 | 105% | 97.8% | 108% | 88.3% | 101% | 98.1% | 99.7% | 91.7% | 93.9% | –
2 | Nc1ccc(-c2csc(-n3[nH]c(=O)ccc3=O)n2)cc1 | 109% | 88.4% | 103% | 84.1% | 120% | 99.5% | 94% | 103% | 87.6% | –
3 | CCOc1cccc(/C=N/NC(=O)c2cccc(Nc3ccnc(C(F)(F)F)c3)c2)c1O | 58.7% | 21.3% | 33.2% | 17.3% | 49.5% | 24.4% | 18.3% | 61.5% | 18.2% | –
4 | O=C(c1c[nH]c2ccccc12)c1n[nH]c(=S)n1-c1cccc(Br)c1 | 85.9% | 70.9% | 96.3% | 86.6% | 106% | 100% | 77.2% | 118% | 90.2% | –
5 | CC(=O)ON1CCCC(P(=O)(OCCSC(=O)C(C)(C)C)OCCSC(=O)C(C)(C)C)C1=O (stereo unspecified) | 50.6% | 22.8% | 3.59% (active) | -0.776% (active) | 27.2% | 20.1% | 24% | -8.82% (active) | 15.5% | –
6 | CCOC(=O)C1=C(C)/C(=C\c2[nH]c(C)c(C(=O)OCC)c2C)N=C1C | 85.6% | 94.2% | 79.1% | 73.7% | 108% | 96.5% | 85% | 103% | 9.99% (active) | –
7 | C#COc1cccc(Nc2ncnc3cc(NC(=O)[C@@H](C)Cl)ccc23)c1 | 27.4% [6.25 µM] | 36.7% [6.25 µM] | 22% [6.25 µM] | 29.2% [6.25 µM] | 10.6% [6.25 µM] | 20.8% [6.25 µM] | 19.4% [6.25 µM] | 11.8% [6.25 µM] | 11.4% [6.25 µM] | –
8 | CCCCNC(=O)Oc1ccc(/C(=C(/C)Cc2ccc(OC)cc2)c2ccc(OCCN3CCCCC3)cc2)cc1 | 113% | 76.3% | 73.9% | 51% | 84.4% | 91.3% | 83.6% | 96.3% | 33.6% | –
9 | COc1ccc(Oc2nc(Nc3ccc(N4CCOCC4)cc3)ncc2NC(=O)Nc2cc(OC)cc(OC)c2)cc1 | 17.8% | 73.1% | -12.7% (active) | 47.8% | 28.4% | 17.4% | 16.3% | 9.34% (active) | 36.8% | –
10 | CCOC(=O)c1c(C)nc2ccccc2c1/C=C/c1cccs1 | 63.6% | 67.6% | 78.4% | 63.6% | 90.2% | 76.5% | 63% | 84.5% | 49.4% | –
11 | CC1(C)C(N)=Nc2cc(OCCCN3Cc4ccccc4C3)c(OCC3CC3)cc21 | 108% | 77.6% | 84.5% | 58.6% | 81.3% | 96.6% | 52.5% | 92% | 36.1% | –
12 | CSc1nc(C)c([N+](=O)[O-])c(N)n1 | 109% | 102% | 99.1% | 98% | 89.4% | 112% | 98.4% | 101% | 93.4% | –
13 | CN(C)CCN1C(=O)c2cccc3c(/C=C/CN4C(=O)c5cccc6cccc(c56)C4=O)ccc(c23)C1=O | 104% | – | 79.9% | 72% | 121% | 72.7% | 91% | 81.4% | 34.3% | -44.1% (active)
14 | Nc1[nH]n2cc(-c3ccc(F)cc3)nc2c1N=Nc1ccc(S(N)(=O)=O)cc1 | 70.1% | – | 68.9% | 58.3% | 83.8% | 52.3% | 47.4% | 40.1% | 85.8% | 66.6%
